Measurements: the supplement of paper PMC3545927
The list shows a part of the results. The hit rate among all sequences tested is not known here.

Biological target: furin, P09958
Assay: furin cleavage Z-score vs untreated control; higher = more cleavage, active = 3.5 or more, inactive = 1 or less, 8 variable residues between constant flanks
Outline: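 Purified furin digested bead-held 8-mer peptide–cDNA fusions at 1:10 enzyme:substrate in 0.01 ml of 50 mM HEPES pH 7.5 with CaCl2 and NaCl for 7.5, 15 or 30 min. The cleavage Z-score compares sequencing counts of released DNA with furin-free reactions on a log scale, with lowess adjustment and median absolute deviation scaling.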

Sequence of furin, P09958 (P09958 whole entry): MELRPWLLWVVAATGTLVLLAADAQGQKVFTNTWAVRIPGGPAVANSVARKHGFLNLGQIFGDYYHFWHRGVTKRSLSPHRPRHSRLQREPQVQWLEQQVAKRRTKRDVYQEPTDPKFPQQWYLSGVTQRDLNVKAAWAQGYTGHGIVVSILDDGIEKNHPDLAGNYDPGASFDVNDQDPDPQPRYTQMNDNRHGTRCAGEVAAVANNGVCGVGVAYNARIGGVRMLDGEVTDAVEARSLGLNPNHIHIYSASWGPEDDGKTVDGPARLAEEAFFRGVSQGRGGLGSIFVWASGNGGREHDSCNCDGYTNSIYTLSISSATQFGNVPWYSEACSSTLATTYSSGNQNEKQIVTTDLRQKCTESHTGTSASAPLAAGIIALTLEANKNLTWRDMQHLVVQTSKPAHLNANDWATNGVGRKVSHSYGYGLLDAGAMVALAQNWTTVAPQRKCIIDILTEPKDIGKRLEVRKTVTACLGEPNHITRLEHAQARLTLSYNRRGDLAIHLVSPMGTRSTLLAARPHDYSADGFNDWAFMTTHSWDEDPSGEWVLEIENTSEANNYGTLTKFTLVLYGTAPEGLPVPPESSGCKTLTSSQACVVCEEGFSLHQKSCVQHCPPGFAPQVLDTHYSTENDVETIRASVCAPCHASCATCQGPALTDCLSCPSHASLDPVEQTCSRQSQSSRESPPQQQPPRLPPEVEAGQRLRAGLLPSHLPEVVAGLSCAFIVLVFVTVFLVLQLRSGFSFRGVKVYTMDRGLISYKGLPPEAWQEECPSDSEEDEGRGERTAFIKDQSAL

Sequence	furin cleavage Z-score (7.5 min)	furin cleavage Z-score (15 min)	furin cleavage Z-score (30 min)
CAERKRIKRAAGNASASA [FS-650]	9.45 (active)	8.85 (active)	7.6 (active)
CAERKRECQLAGNASASA [FS-1670]	0.036 (inactive)	1.4	-0.462 (inactive)
CATAHRIKRAAGNASASA [FS-383]	9.97 (active)	8.71 (active)	6.96 (active)
CAHERRMKRFAGNASASA [FS-791]	10 (active)	11.5 (active)	9.74 (active)
CARPRRAKRFAGNASASA [FS-1069]	9.54 (active)	11 (active)	9.13 (active)
CARPRRFMDLAGNASASA [FS-3163]	0.819 (inactive)	0.127 (inactive)	1.71
CARSGRGPFGAGNASASA [FS-1925]	-0.792 (inactive)	-2.29 (inactive)	-0.384 (inactive)
CADLGRAKRFAGNASASA [FS-225]	6.94 (active)	8.17 (active)	9.16 (active)
CARPARLHRFAGNASASA [FS-1065]	-0.918 (inactive)	0.964 (inactive)	0.792 (inactive)
CARSGRAKRFAGNASASA [FS-1271]	10.1 (active)	10.5 (active)	11.1 (active)
CARSGRHVVFAGNASASA [FS-3079]	-0.951 (inactive)	0.442 (inactive)	1.42
CAKFPGGGQIAGNASASA [HC172]	-2.08 (inactive)	0.112 (inactive)	-2.19 (inactive)
CAELTTPCSGAGNASASA [HC1965]	-0.879 (inactive)	-0.537 (inactive)	-1 (inactive)
CAENLETTMRAGNASASA [HC760]	0.652 (inactive)	0.35 (inactive)	0.0456 (inactive)
CADPERRKRFAGNASASA [FS-985]	4.94 (active)	7 (active)	7.37 (active)
CATHFFSVLIAGNASASA [HC1584]	-0.934 (inactive)	-0.739 (inactive)	-0.913 (inactive)
CAVVCCSMSNAGNASASA [HC2101]	0.58 (inactive)	0.0609 (inactive)	0.764 (inactive)
CARLRRSSSPAGNASASA [FS-2353]	9.29 (active)	8.89 (active)	6.99 (active)
CARLARALSPAGNASASA [FS-1735]	5.51 (active)	6.45 (active)	6.16 (active)
CAWAGWLLSPAGNASASA [HC207]	-0.479 (inactive)	0.659 (inactive)	1.76
CARLARSFDCAGNASASA [FS-2568]	1.56	2.61	3.82 (active)
CARPARGAGPAGNASASA [FS-3015]	0.195 (inactive)	-1.12 (inactive)	-0.256 (inactive)

Sequence	furin cleavage Z-score (7.5 min)	furin cleavage Z-score (15 min)	furin cleavage Z-score (30 min)
CARLARGSPPAGNASASA [HC1255]	0.846 (inactive)	0.514 (inactive)	0.935 (inactive)
CARPARALHPAGNASASA [FS-2734]	1.19	3.17	4.44 (active)
CARPARVALPAGNASASA [FS-2053]	-1.54 (inactive)	-0.594 (inactive)	1.32
CATDATSILGAGNASASA [HC821]	0.234 (inactive)	-0.686 (inactive)	-0.354 (inactive)
CARHKKSKFTAGNASASA [FS-3253]	-0.584 (inactive)	-0.415 (inactive)	-1.12 (inactive)
CASMPPLEGEAGNASASA [HC1354]	0.264 (inactive)	-0.391 (inactive)	-0.745 (inactive)
CAGAAKAAAGAGNASASA [NG6]	-1.87 (inactive)	-1.89 (inactive)	-1.77 (inactive)
CAVVCCYMSYAGNASASA [HC117]	-0.228 (inactive)	0.612 (inactive)	-0.215 (inactive)
CAMTGYTGDFAGNASASA [HC881]	0.318 (inactive)	1.08	-0.18 (inactive)
CARPARFLDSAGNASASA [FS-2051]	0.467 (inactive)	1.13	1.17
CARLRRGGDPAGNASASA [FS-2574]	-0.102 (inactive)	1.44	0.372 (inactive)
CAVTKRSLSPAGNASASA [FS-2115]	1.18	3.3	4.48 (active)
CARLRRSLKPAGNASASA [FS-1745]	6.9 (active)	7.63 (active)	9.8 (active)
CAVTKRDVLDAGNASASA [FS-3144]	-0.767 (inactive)	-0.792 (inactive)	0.507 (inactive)
CARLRRGQCPAGNASASA [FS-1744]	-0.204 (inactive)	1.25	-0.396 (inactive)
CARLARGEDEAGNASASA [FS-2983]	-0.38 (inactive)	-0.666 (inactive)	-0.468 (inactive)
CARLARNVKEAGNASASA [FS-2984]	4.24 (active)	6.29 (active)	5.68 (active)
CARPARFLRHAGNASASA [FS-1401]	7.22 (active)	9.82 (active)	7.94 (active)
CARDRSELSPAGNASASA [HC489]	-0.384 (inactive)	0.819 (inactive)	-0.778 (inactive)
CAEEVALSTTAGNASASA [HC842]	0.962 (inactive)	-0.0897 (inactive)	1.67
CAEGTTPCSGAGNASASA [HC1976]	-0.304 (inactive)	0.383 (inactive)	-0.263 (inactive)
